About 83,000 compounds went through this panel and 20% of them were active in at least one assay; those are over-represented in the sample as a whole.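 Plates (96-well) were seeded with cells, treated with compound at one concentration, and incubated for 48 hours before percent growth was determined.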 A number with no mark means an inactive call. The source made the active and inactive calls. Rule for the calls: active = growth percent below 10; inactive = the rest.

This assay has as its system HL-60(TB) leukemia. As to the kind of experiment: NCI-60 one-dose screen, 48 h (100 = growth as untreated, 0 = no growth, -100 = all killed). To be noted: 10 µM unless noted.
As for `Oc1ccccc1/C=N/N=C/c1c(O)ccc2ccccc12`, the growth was 51%.
To `O=C1/C=C/[C@@H](O)[C@@H]2C[C@@H](O)C[C@H]2/C=C/CCC[C@H](CCc2ccc3ncccc3c2)O1` belongs -52.3% (active).
To `C[C@]12CC[C@@H]3c4cc(O)c(O)cc4CC[C@H]3[C@@H]1CC[C@@H]2O` belongs 4.62% (active).
